15 compounds from ChEMBL document CHEMBL3433997, “St. Jude Leishmania screening dataset” (2016) can be followed below.

Several values for one entry are separate records, joined by “and”; a condition that tells them apart may be missing. Equal entries are not always repeated.

For the test, the target named is Glucose transporter (Leishmania mexicana) (UniProt O61059). As to the kind of experiment: ST_JUDE_LEISH: Cytotoxicity at 2uM final concentration against transgenic Leishmania Mexicana promastigotes LmGT2 that are glucose transport deficient and complemented with the L. Mexicana glucose transporter 2. Activity is measured by DNA content using SYBR green in vitro. In kind it is functional.
With `O=C1COC(c2ccccc2)(c2ccccc2)CN1CC1CCN(Cc2ccc(O)cc2Cl)C1` (stereo not given), the inhibition worked out at 2.56%.
For `c1cncc(NCc2ccc(-c3cc4ccncc4cc3OC3CCNCC3)s2)c1` the value was 4.54%.
`CC(=O)Nc1ncc(C(=O)Nc2cccc(-c3cccc(-c4nc5cc(C(F)(F)F)ccc5[nH]4)c3)c2)s1`: the inhibition amounted to 0.3%.
For the compound `N#CCCN1CCN(Cc2cccc(-c3ccc(-c4nc5cc(F)ccc5[nH]4)cc3)c2)CC1`, the inhibition was 3.71%.
With `CCCN(CCC)C(=O)c1cc(C(=O)N[C@@H](Cc2ccccc2)[C@H](O)CNCc2cccc(C(F)(F)F)c2)cc(N2CCCCS2(=O)=O)c1`, the inhibition is -0.16%.
Under `CCn1c(CN2CCN(Cc3ccccc3)CC2)nc2cc(NC(=O)c3cccs3)ccc21` stands -1.93%; under `Cc1cc(CN2CCC(N3CC(c4ccccc4)(c4ccccc4)OCC3=O)C2)ccc1O` (stereo not given), -3.65%; under `CN(Cc1cnc2nc(N)nc(N)c2n1)c1ccc(C(=O)N[C@@H](CCC(=O)O)C(=O)O)cc1`, -0.37% and 1.34% and 3.42%.
For `Fc1ccc2[nH]c(-c3cccc(-c4cccc(CNCc5ccccc5)c4)c3)nc2c1` the value was -0.93%; for `CCCCCCCCCn1c(NCc2cc(Cl)ccc2O)nc2ccccc21`, 0.42%.
For `CC1CN(Cc2cccc(F)c2)CCN1c1ccc(NC(=O)c2ccc(F)cc2)cc1` (stereo not given) the value was 8.54%.
On to `Fc1ccccc1C=NNc1ccnc2cc(Cl)ccc12`, for which the inhibition worked out at 6.07%.
`O=C(O)c1ccc2nc(-c3ccccn3)c(-c3ccccn3)nc2c1`: the inhibition was -0.14%.
In the case of `Cn1ncc2c3c(CCN4CCC(NCc5ccc6c(c5)NC(=O)CO6)CC4)c(Cl)cnc3ccc21`, the inhibition is -0.28%.
For `COc1ccc2nccc(N(C)CC3(O)CCN(CCc4ccc5c(c4)OCCO5)CC3)c2n1` the value was 2.16%.
